HepG2 tox-1 – counter-screen for TGF-b inhibitors: cytotoxicity in HepG2 cells | Potency, µM (titrated, usually from 46.1 µM), inactives show at the highest dose activity change, negative = cytotoxicity, usual class: cytotoxic | HepG2 CAGA-GFP viability, ATP luminescence, 18 h | 0.76% of 410,000 active; also: potency is read from the fitted curve at half-maximal effect
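CellTiter-Glo luminescence gave cytotoxicity after 18 hours at 37 degrees C. The cells were HepG2 CAGA-GFP in 1% FBS DMEM, stimulated with 500 pg/mL TGF-beta after compound addition. %Activity was normalised to no-cell wells (complete cell-killing) and DMSO (no toxicity), and curves were fitted and classified.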
A549 tox-1 – counter-screen for Nrf2 inhibitors: cytotoxicity in A549 cells | A549 ARE-Fluc cells, CellTiter-Fluor viability, 18-24 h | Potency, µM (top dose mostly 46 µM), for the others: top-dose activity change, negative = cytotoxicity, usual class: inhibitors | 0.16% of 390,000 active | AID 504648; also: potency is read from the fitted curve at half-maximal effect; % is scaled to controls: 0 for no effect and ±100 for the full control effect
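A549 ARE-Fluc cells in 5% FBS OPTI-MEM, 5000 cells/well, rested 2 h then exposed to compounds in concentration-response for 18-24 h at 37 °C. Viability by CellTiter-Fluor fluorescence (Ex 405/Em 525) after 30 min; luciferase luminescence (BugLite, 15 min, RT) read afterwards.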
TGFb SMAD3 inh – inhibitors of TGF-b signaling; HepG2 CAGA-GFP TGF-b/SMAD3 reporter, GFP fluorescence, 18 h; TGF-beta stimulated, 500 pg/mL final; Potency, µM (top dose mostly 46.1 µM), for the others: at the highest dose activity, negative = inhibition, usual class: inhibitors; 1.2% of 410,000 active; also: potency is read from the fitted curve at half-maximal effect; % is scaled to controls: 0 for no effect and ±100 for the full control effect; nearly all actives have a fitted effect of over 65% in size
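GFP signal (ex488/em500-530) from TGF-beta-stimulated HEPG2 CAGA-GFP cells, 500 pg/mL final, 18 h at 37 degrees C in DMEM plus 1% FBS, normalized to unstimulated and DMSO-stimulated controls.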
ATXN2 expr inh – reduces ATXN2 reporter expression in HEK-293 cells | HEK-293 ATXN2-luciferase reporter, luminescence, 24 h | 0.72% of 360,000 active | Potency, µM (top dose mostly 57 µM), for the others: at the top dose activity change, negative = inhibition, usual class: inhibitors; also: potency is read from the fitted curve at half-maximal effect; % is scaled to controls: 0 for no effect and ±100 for the full control effect; nearly all actives have a fitted effect of over 55% in size
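qHTS (up to 57 uM final) was run with 24 h compound exposure of reporter cells at 37 °C. Each well was multiplexed: SteadyGlo luminescence measured ATXN2-luciferase expression after a fluorogenic Gly-Phe-AFC viability readout (25 uM final).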
Nrf2 inh – inhibitors of Nrf2 signaling | Potency, µM (doses to about 46 µM), for inactives: at the top dose activity change, negative = inhibition, usual class: inhibitors | 2.1% of 360,000 active | AID 504444 | A549 ARE-Fluc reporter, luciferase luminescence, 18-24 h; also: potency is read from the fitted curve at half-maximal effect; % is scaled to controls: 0 for no effect and ±100 for the full control effect; nearly all actives have a fitted effect of over 60% in size
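Nrf2 activity is the BugLite luminescence, read 15 min after reagent at room temperature, following CellTiter-Fluor cytotoxicity readout (30 min, 37C). Compound titrations were applied for 18-24 h to 5000 A549 ARE_Fluc cells/well in 5% FBS OPTI-MEM.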
ATXN viability – cell viability loss in ATXN counter-screen. S2 cells (HEK-293 line with an ATXN2-luciferase reporter) viability, CellTiter-Fluor protease fluorescence, 24 h. Potency, µM (series often up to 56.7 µM), usual class: cytotoxic. 0.49% of 400,000 active. AID 651635; also: potency is read from the fitted curve at half-maximal effect; nearly all actives have a fitted effect of over 40% in size
FLuc counter 3 – blocks purified firefly luciferase in Nrf2 counterscreen | 4% of 1,400 active | shares compounds with Nrf2 inh | AID 720522 | Potency, µM (series often up to 57.5 µM), for the others: top-dose activity change, negative = inhibition, actives largely listed as inhibitors | purified firefly luciferase, luminescence inhibition; also: potency is read from the fitted curve at half-maximal effect; % is scaled to controls: 0 for no effect and ±100 for the full control effect; nearly all actives have a fitted effect of over 65% in size
Target sequence (P08659 whole entry, looked up): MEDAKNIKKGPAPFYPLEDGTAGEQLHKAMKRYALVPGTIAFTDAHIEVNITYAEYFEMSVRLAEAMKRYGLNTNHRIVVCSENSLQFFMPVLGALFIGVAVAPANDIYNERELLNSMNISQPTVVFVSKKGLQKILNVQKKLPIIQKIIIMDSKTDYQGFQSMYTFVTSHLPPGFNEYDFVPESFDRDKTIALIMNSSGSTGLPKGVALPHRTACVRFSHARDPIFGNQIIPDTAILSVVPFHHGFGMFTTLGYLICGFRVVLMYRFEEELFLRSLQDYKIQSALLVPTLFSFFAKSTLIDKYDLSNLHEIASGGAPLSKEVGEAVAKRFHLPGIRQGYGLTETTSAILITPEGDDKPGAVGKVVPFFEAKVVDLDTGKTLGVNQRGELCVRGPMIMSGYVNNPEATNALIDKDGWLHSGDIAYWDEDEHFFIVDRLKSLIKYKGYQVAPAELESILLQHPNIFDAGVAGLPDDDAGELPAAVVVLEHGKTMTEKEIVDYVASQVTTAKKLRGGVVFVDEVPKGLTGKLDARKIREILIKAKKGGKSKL
A549 tox-2 – counter-screen for Nrf2 inhibitors: cytotoxicity in A549 ARE cells; shares compounds with Nrf2 inh; A549 ARE-Fluc cells, cytotoxicity counterscreen; Potency, µM (highest dose often 46.1 µM), for inactives: top-dose activity change, negative = cytotoxicity, most hits filed as inhibitors; 2% of 1,400 active;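 also: potency is read from the fitted curve at half-maximal effect; cells exposed to compounds for 18 to 24 hours; % is scaled to controls: 0 for no effect and ±100 for the full control effect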
ARE-Fluc inh – Nrf2 inhibition confirmed, A549 ARE-luciferase; A549 ARE-firefly luciferase reporter, luminescence; shares compounds with Nrf2 inh; Potency, µM (titrated, usually from 46.1 µM), for inactives: at the highest dose activity change, negative = inhibition, usual class: inhibitors; 74% of 1,400 active; also: potency is read from the fitted curve at half-maximal effect; % is scaled to controls: 0 for no effect and ±100 for the full control effect; nearly all actives have a fitted effect of over 65% in size
TGFb confirm – TGF-b pathway inhibition, cherry-pick retest. shares compounds with TGFb SMAD3 inh. HepG2 CAGA-GFP TGF-b reporter, GFP fluorescence, 18 h; cells stimulated with TGF-beta, 500 pg/mL. Potency, µM (titrated, usually from 46.1 µM), for inactives: top-dose activity, negative = inhibition, actives largely listed as inhibitors. 63% of 1,600 active. AID 720534; also: potency is read from the fitted curve at half-maximal effect; % is scaled to controls: 0 for no effect and ±100 for the full control effect; nearly all actives have a fitted effect of over 65% in size
HepG2 tox-2 – HepG2 cytotoxicity, TGF-b inhibitor counterscreen; shares compounds with TGFb SMAD3 inh; HepG2 CAGA-GFP viability, ATP luminescence, 18 h; cells stimulated with TGF-beta, 500 pg/mL; Potency, µM (top dose mostly 46.1 µM), for inactives: top-dose activity, negative = cytotoxicity, hits mostly inhibitors; 27% of 1,600 active; also: potency is read from the fitted curve at half-maximal effect; % is scaled to controls: 0 for no effect and ±100 for the full control effect; nearly all actives have a fitted effect of over 70% in size
TGFb CCL64 inh – TGF-b inhibition, CCL64 orthogonal assay | shares compounds with TGFb SMAD3 inh | Potency, µM (titrated, usually from 46.1 µM), for the others: top-dose activity, negative = inhibition, most hits filed as inhibitors | CCL64 CAGA-GFP reporter, TGF-b stimulated, GFP fluorescence, 18 h | 41% of 1,600 active; also: potency is read from the fitted curve at half-maximal effect; nearly all actives have a fitted effect of over 65% in size
TGFb COP inh – validation of TGF-b inhibitors in HepG2 COP promoter reporter; shares compounds with TGFb SMAD3 inh; HepG2 COP-GFP TGF-b reporter, GFP fluorescence, 18 h; cells stimulated by added recombinant TGF-beta; Potency, µM (doses to about 46.1 µM), without a hit: top-dose activity, negative = inhibition, hits mostly inhibitors; 3% of 1,600 active; also: potency is read from the fitted curve at half-maximal effect; nearly all actives have a fitted effect of over 70% in size
SK-N-SH 3D tox – reduced viability of SK-N-SH 3D spheroids, orthogonal test; SK-N-SH 3D spheroid viability, PI/Hoechst imaging, 72 h; 70% of 65 active; AID 1347135; Potency, µM (highest dose often 30.7 µM), usual class: inhibitors; shares compounds with ATXN2 expr inh
SJGBM2 3D viab – reduced viability of SJ-GBM2 3D spheroids, orthogonal test. shares compounds with ATXN2 expr inh. SJ-GBM2 3D spheroid viability, PI/Hoechst imaging, 72 h. Potency, µM (highest dose often 30.7 µM), actives largely listed as inhibitors. 80% of 65 active. AID 1347136
Daoy 3D tox – reduced viability of Daoy 3D spheroids, orthogonal test | 50% of 65 active | Potency, µM (series often up to 30.7 µM), actives largely listed as inhibitors | shares compounds with ATXN2 expr inh | Daoy 3D spheroid viability, PI/Hoechst imaging, 72 h | AID 1347137
TC32 3D casp – activates caspase in TC32 3D spheroids | 30% of 65 active | shares compounds with ATXN2 expr inh | TC32 3D spheroids, caspase-3/7 fluorescence imaging, 24 h | Potency, µM (series often up to 30.7 µM), most hits filed as inhibitors | AID 1347138
TC32 3D tox – TC32 3D spheroid viability loss. 60% of 65 active. Potency, µM (highest dose often 30.7 µM), hits mostly inhibitors. TC32 3D spheroid viability, PI/Hoechst imaging, 72 h. shares compounds with ATXN2 expr inh. AID 1347139
MG63 3D tox – MG-63 (6-TG R) 3D spheroid viability loss; AID 1347140; 50% of 65 active; Potency, µM (titrated, usually from 30.7 µM), usual class: inhibitors; shares compounds with ATXN2 expr inh; MG-63 (6-TG R) 3D spheroid viability, PI/Hoechst imaging, 72 h
RD 3D tox – kills RD rhabdomyosarcoma spheroids in orthogonal 3D test. shares compounds with ATXN2 expr inh. RD rhabdomyosarcoma 3D spheroid viability, PI/Hoechst imaging, 72 h. Potency, µM (doses to about 30.7 µM), hits mostly inhibitors. 50% of 65 active
* marks the source's active call; other numbers are inactive results; i = inactive; ? = inconclusive; . = not tested or not shown; [ ] = remark or other dose. Most compounds without a hit are left out; they make up all but 3.8% or so of the library. Calls follow the shape of the dose curve; as a rule, active = well fitted curve in the direction sought with a large enough effect; inconclusive = small, poorly fitted or top-dose-only effect, or another doubt; inactive = no such curve, though single readings can be large; an effect the other way counts as inactive or inconclusive.

SMILES | HepG2 tox-1 | A549 tox-1 | TGFb SMAD3 inh | ATXN2 expr inh | Nrf2 inh | ATXN viability | FLuc counter 3 | A549 tox-2 | ARE-Fluc inh | TGFb confirm | HepG2 tox-2 | TGFb CCL64 inh | TGFb COP inh | others
COc1ccc(S(=O)(=O)/N=C2\C=C(Nc3ccc(O)cc3)C(=O)c3ccccc32)cc1 | 0.89µM* | ? | 0.79µM* | 3.2µM* | ? | 6.3µM* | . | . | . | 0.58µM* | 4.1µM* | 1.3µM* | ?
Oc1ccc(Cl)cc1N=Cc1sc2ccccc2c1Cl | -30% | -3% | -27% | -11% | ? | i | . | . | . | . | . | . | .
COc1ccc(OC)c(NC(=O)c2nc(S(=O)(=O)Cc3ccccc3)ncc2Cl)c1 | 7.9µM* | ? | 3.5µM* | -25% | ? | 18µM* | . | . | . | 4.6µM* | 6.5µM* | 3.7µM* | 10µM*
COC(C(=O)C(O)C(C)O)C1Cc2cc3cc(OC4CC(OC5CC(O)C(O)C(C)O5)C(O)C(C)O4)c(C)c(O)c3c(O)c2C(=O)C1OC1CC(OC2CC(OC3CC(O)C(OC)C(C)O3)C(O)C(C)O2)C(O)C(C)O1 (centres undefined) | 17% | ? | 1µM* | 10µM* | 0.12µM* | ? | -4% | -21% | 0.37µM* | 0.37µM* | 0.092µM* | 1.6µM* | 16%
Cn1ccs/c1=N\C(=O)Nc1cccc(C(F)(F)F)c1 | -10% | 3% | 45% | 23% | 1% | i | . | . | . | . | . | . | .
Cc1cc[n+](CCC2CCCCC2)c2ccccc12 | -31% | . | ? | . | . | . | 2% | -10% | ? | . | . | . | .
COC1=C(Nc2ccc(OC)cc2)C(=O)C(OC)=C(Nc2ccc(OC)cc2)C1=O | 3% | 5% | 9% | -10% | 7% | i | . | . | . | . | . | . | .
CCN(CC)C(=O)c1ccc2nc3ccccc3nc2c1 | -88% | ? | 10µM* | 19% | 1.5µM* | i | ? | ? | . | ? | 12µM* | 2% | 23%
C[C@]12C=CC(=O)C=C1CC[C@H]1[C@@H]3C[C@@H](O)[C@](O)(C(=O)CO)[C@@]3(C)C[C@H](O)[C@@]12F | -1% | -15% | 40% | -5% | 0.41µM* | i | -1% | -5% | 0.092µM* | . | . | . | . | SK-N-SH 3D tox=?;SJGBM2 3D viab=0.46µM*;Daoy 3D tox=i;TC32 3D casp=?;TC32 3D tox=7.2µM*;MG63 3D tox=i;RD 3D tox=i
C[C@@H]1C[C@H]2[C@@H]3CCC4=CC(=O)C=C[C@]4(C)[C@@]3(Cl)[C@@H](O)C[C@]2(C)[C@@]1(OC(=O)c1ccco1)C(=O)CCl | -42% | -22% | -4% | ? | ? | ? | . | . | . | . | . | . | . | SK-N-SH 3D tox=i;SJGBM2 3D viab=?;Daoy 3D tox=i;TC32 3D casp=i;TC32 3D tox=i;MG63 3D tox=i;RD 3D tox=i
Cc1ccc(-n2c(=O)c3ccc(C(=O)NCc4ccccc4Cl)cc3n(CC(=O)Nc3cccc(F)c3)c2=O)cc1 | -3% | 2% | -14% | 7% | -8% | i | . | . | . | . | . | . | .
COc1ccc2c(c1)/C(=C\c1cccc(/C=C3/C(=O)Nc4ccc(OC)cc43)n1)C(=O)N2 | -37% | -29% | 1.3µM* | 3.2µM* | 8.2µM* | . | ? | -16% | ? | 2.9µM* | 2.6µM* | 1.5µM* | 49%

High-throughput results: PubChem, National Center for Advancing Translational Sciences (NCATS)
